Screening data: PubChem BioAssay, National Center for Advancing Translational Sciences (NCATS)
Vif-A3F inh = Vif-A3F binding inhibition; 390,000 compounds, 0.2% hits; Potency, µM (titrated, usually from 46.1 µM); HeLa A3F-eYFP + Vif (tagged APOBEC3F with the HIV-1 protein that degrades it), YFP fluorescence increase; further: nearly all actives have a fitted effect of over 65% in size
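HeLa cells stably expressing Vif plus C-terminally eYFP-tagged A3F were seeded, incubated overnight at 37 deg C, dosed with compound, incubated overnight again at 37 deg C. Yellow fluorescence (Ex 488/Em 500-530) reported blocked Vif-mediated A3F-eYFP degradation.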
Vif-APOBEC3G blk = Vif-A3G binding inhibition; Q9HC16; HeLa A3G-eYFP + Vif (tagged APOBEC3G with the HIV-1 protein that degrades it), YFP fluorescence, overnight; Potency, µM (series often up to 46.1 µM), most hits filed as inhibitors; 410,000 compounds, 0.076% hits; AID 602310; further: nearly all actives have a fitted effect of over 60% in size
Target sequence (Q9HC16 whole entry, looked up): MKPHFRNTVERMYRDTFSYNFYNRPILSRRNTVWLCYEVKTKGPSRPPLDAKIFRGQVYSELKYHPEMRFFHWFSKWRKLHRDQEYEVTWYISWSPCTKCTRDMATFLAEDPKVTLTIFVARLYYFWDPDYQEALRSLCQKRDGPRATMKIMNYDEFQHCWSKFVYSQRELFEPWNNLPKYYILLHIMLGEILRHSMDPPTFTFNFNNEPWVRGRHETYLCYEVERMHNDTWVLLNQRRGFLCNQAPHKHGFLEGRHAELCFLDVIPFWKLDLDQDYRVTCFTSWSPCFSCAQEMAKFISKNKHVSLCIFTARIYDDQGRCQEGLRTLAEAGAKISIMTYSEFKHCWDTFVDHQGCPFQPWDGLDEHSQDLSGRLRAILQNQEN
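Read-out is eYFP fluorescence (Ex 488/Em 500-530) from Vif-expressing HeLa A3G-eYFP cells; more signal means A3G escaped Vif-mediated degradation. Cells plated overnight, compound pinned in, incubated overnight at 37 deg C.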
PINK1 expr mod = changes PINK1 expression | PINK1 immunofluorescence, high-content cytometry, 24 h | Potency, µM (top dose mostly 76.6 µM), usual class: activators | 410,000 compounds, 0.2% hits; active means well fitted activation curve with a large enough effect; inconclusive means small, poorly fitted or top-dose-only effect; cell line not stated here; further: nearly all actives have a fitted effect of over 65% in size
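Decision-based qHTS: stable cells, 24 h exposure to five compound concentrations, CCCP as control. Fixed cells stained for PINK1 plus nuclear, mitochondrial and cell markers, cytometer read.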
Epigenetic derep = regulators of epigenetic silencing causing reporter derepression in mouse cells; murine LDR cells, GFP reporter derepression, 30 h; Potency, µM (top dose mostly 53.9 µM), hits mostly activators; 280,000 compounds, 0.2% hits; further: nearly all actives have a fitted effect of over 60% in size
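Derepression of a silenced CMV-GFP reporter in murine LDR cells is scored by enumerating GFP-positive cells with a laser-scanning microplate cytometer after 30 hours of treatment at 37 C.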
Numbers stand for hits; – = inactive; ? = inconclusive; · = not tested or not shown. An excerpt weighted towards active compounds, which were near 0.51% of everything screened. Unless noted, the call rests on the fitted dose curve; in most records, active means well fitted curve in the direction sought with a large enough effect; inconclusive means small, poorly fitted or top-dose-only effect, or another doubt; inactive means no such curve, though single readings can be large; an effect the other way counts as inactive or inconclusive.

SMILES | Vif-A3F inh | Vif-APOBEC3G blk | PINK1 expr mod | Epigenetic derep
Oc1c(C(Nc2ccccn2)c2ccccn2)ccc2cccnc12 (stereo not drawn) | – | – | – | 3.5µM
OCCCn1c(C2CCCN2c2nc(-c3ccc(F)cc3)cs2)nc2cc(Cl)c(Cl)cc21 (stereo not drawn) | – | – | – | ·
Cc1cc(=O)n(C)c(=O)n1CCCCOc1cccc([N+](=O)[O-])c1 | – | – | – | –
Cc1ccc(-c2nnc(NCc3nc4ccccc4[nH]3)c3ccccc23)cc1S(=O)(=O)N1CCCCC1 | ? | – | – | ?
N#C/C(=C\c1ccc(N2CCOCC2)cc1)c1ccccc1 | – | – | – | –
CCCCn1c(N)c(N(Cc2ccccc2OC)C(=O)c2ccc([N+](=O)[O-])s2)c(=O)[nH]c1=O | 12.6µM | ? | – | ·
O=C(Cn1cc(S(=O)(=O)Cc2ccccc2F)c2ccccc21)Nc1ccc(F)c(Cl)c1 | – | – | 35µM | –
CC1C(=O)Nc2ccccc2N1C(=O)c1cccc(C(F)(F)F)c1 (stereo not drawn) | – | – | – | ·
O=C(CN1C(=O)C(c2ccccc2)Oc2cccnc21)NCc1ccccc1F (stereo not drawn) | – | – | – | ·
CN(C)CCNC(=O)c1ccc2c(c1)NC(=O)C(CS(=O)(=O)Cc1cccc(Br)c1)N2 (stereo not drawn) | – | – | – | –
CC(C)(C)C(=O)c1sc2nc(-c3cccs3)cc(C(F)(F)F)c2c1N | 2.82µM | ? | – | 11.2µM
CCCCNC(=O)C1(C)CCCCN1C(=O)c1cccs1 (stereo not drawn) | · | – | – | ·
Cc1cc(OCC(=O)c2ccc(Br)cc2)ccc1N1C(=O)CCC1=O | – | – | ? | –
N#C/C(=C\c1ccc(N2CCOCC2)o1)c1ccccc1 | ? | ? | · | 11µM
Cc1cc2c(cc1C)NC(CC(=O)Nc1cccc(C)c1C)C(=O)N2 (stereo not drawn) | – | – | – | –
CCC(Sc1nc2cc3c(cc2c(=O)n1CCCC(=O)NCc1ccc2c(c1)OCO2)OCO3)C(=O)NCCCOC (stereo not drawn) | – | – | – | –
CS(=O)(=O)c1ccc2c(c1)sc1nc(=O)c(/C=C3/C=CC(=O)C(O)=C3)c(N)n12 | – | – | – | –
COc1ccc(C2Nc3cccc4cccc(c34)N2)cc1 | – | – | – | –
O=C(COC(=O)c1cccc(S(=O)(=O)N2CCOCC2)c1)Nc1ncc(Cl)cc1Cl | – | – | – | ·
CC1CN(c2ccc(Cl)nn2)CC(C)O1 (stereo not drawn) | – | – | – | –
Cc1ccc(N=C2NC(=O)/C(=C/c3cn(C)c4ccccc34)S2)cc1C | ? | 8.91µM | – | –
O=C(/C=C/c1ccccc1)NC(NC(=S)Nc1ccc(Cl)cc1Cl)C(Cl)(Cl)Cl (stereo not drawn) | – | – | 10µM | –
COc1cc(C(=O)Nc2nnc(S(=O)(=O)N(C)c3ccccc3)s2)cc(OC)c1OC | – | – | – | 10µM
Cc1cc(C(F)(F)F)c2c(N)c(C(=O)Nc3c(Cl)cccc3Cl)sc2n1 | – | – | – | –
C=CCCc1ccc(C#N)c(SCc2c(C(=O)OCC)c3cc(OC(C)=O)c(Br)cc3n2C)n1 | – | – | – | 12.6µM
SMILES | Vif-A3F inh | Vif-APOBEC3G blk | PINK1 expr mod | Epigenetic derep
COc1ccc(OC)c(NC(=O)c2cc(-c3cc(C)cc(C)c3O)n[nH]2)c1 | 11µM | – | ? | ·
COCc1ccc(O)c2ncccc12 | – | 10µM | – | 4.47µM
N=c1c(S(=O)(=O)c2ccc(Cl)cc2)cc2c(=O)n3ccccc3nc2n1Cc1cccnc1 | ? | ? | 40µM | ·
CN(C)c1ccc(/C=C/c2ccc3ccccc3n2)cc1 | ? | – | ? | ?
CCN(CC)C(=O)Cn1c(=O)n(CCc2ccccc2)c(=O)c2ccccc21 | – | – | – | –
Cc1cc(/C=C2\NC(=S)N(C)C2=O)ccc1N1CCCC1 | ? | 6.31µM | ? | ?
COc1cccc(/C=C(\C#N)c2nc3ccc(C)cc3[nH]2)c1 | ? | ? | – | ?
CC1=C(C(=O)Nc2cccnc2)C(c2ccc(F)cc2)n2nc(SCc3ccccc3F)nc2N1 (stereo not drawn) | – | – | – | –
CN(C)c1ccc(/C=N/NC(=O)c2ccccc2Cl)cc1 | – | 10µM | – | –
CCCCNc1c(-c2ccc(SC(C)CC)cc2)nc2cnccn12 (stereo not drawn) | 10µM | ? | – | ·
Cc1ccc2c(c1)S/C(=C/c1ccc[n+](C)c1)N2CCO | ? | ? | – | –
COC(=O)C1=COC(C)C2CN3CCc4c([nH]c5cc(OC)c(OC)cc45)C3CC12 (stereo not drawn) | 8.9µM | – | – | –
COc1ccc(NC(=O)c2cc(C)on2)cc1OC | – | – | 12.6µM | –
CC(=O)Nc1ccc(/C=C/c2sc3ccccc3[n+]2CCCCI)cc1 | · | – | – | ·
S=c1[nH]cnc2sc(-c3ccccc3)cc12 | 5.62µM | – | – | –
Cn1cccc1/C=C1\SC(=Nc2ccccc2)NC1=O | – | ? | – | –
O=C1/C(=C/c2cccnc2)SC(=S)N1Cc1ccco1 | – | ? | – | ·
CCC(=O)N/N=C(\C)CC(=O)Nc1ccc(F)cc1 | – | – | – | –
CCOC(=O)c1c(-c2ccccc2)csc1/N=C/C1C(=O)CCCC1=O | – | – | ? | –
CCOC(=O)/C=c1\s/c(=C\c2ccc(C(=O)OC)cc2)c(=O)n1CC(=O)Nc1ccccc1 | ? | – | – | ?
CC(=O)c1ccc(NC(=O)CCCN2C(=O)/C(=C/C(C)=C/c3ccccc3)SC2=S)cc1 | – | – | 22.4µM | –
Oc1ccc(CNc2ccccc2)c2cccnc12 | · | – | ? | –
c1ccc(C2=NN(c3ccccc3)CC2)cc1 | – | – | – | –
Cc1cc2c(cc1C)NC(CC(=O)NCc1ccccc1)C(=O)N2 (stereo not drawn) | 28µM | – | – | –
Cc1ccccc1NCc1ccc(O)c2ncccc12 | – | – | 11.2µM | ?
SMILES | Vif-A3F inh | Vif-APOBEC3G blk | PINK1 expr mod | Epigenetic derep
CCOc1ccc(C(=O)NCC(c2ccco2)S(=O)(=O)c2ccc(C)cc2)cc1 (stereo not drawn) | – | – | – | –
Nc1c(C(=O)Nc2nccs2)sc2nc(-c3cccs3)cc(C(F)(F)F)c12 | ? | 8.91µM | ? | ?
CN1C(=O)c2cccc(NCCCN3C(=O)c4ccccc4C3=O)c2C1=O | 25µM | – | 7.1µM | ?
Cc1ccc(NC(=O)/C=C/c2ccc([N+](=O)[O-])s2)cc1 | 7.9µM | 3.2µM | ? | 8.9µM
Cc1ccc(CN=Cc2[nH]c3ccc(Br)c(Cl)c3c2O)cc1 | ? | ? | 11µM | –
N#C/C(=C/c1ccc(N2CCOCC2)o1)c1nc2ccccc2[nH]1 | ? | ? | 25µM | 16µM
